High-throughput results deposited in PubChem by National Center for Advancing Translational Sciences (NCATS).
A selection: hits, their analogues and other compounds. The true share with any hit is near 4.6%.
PNC inhibitor: High Content Assay for Compounds that inhibit the Assembly of the Perinucleolar Compartment; PC3M PTB-GFP, PNC prevalence imaging, 16 h; hits give low values; AID 2417, 2010; activity change (PNC), negative = inhibition, % at 10 µM; 140,000 compounds, 3.1% hits;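 active = readout at or below -70, meaning at least 70% loss of cells showing the perinucleolar compartment, a nuclear body marking cancer cells; inconclusive = readout between -30 and a set limit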;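 also: plate controls were DMSO wells for no effect and camptothecin positive control wells for full effect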
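Compounds are pinned in duplicate onto adhered PC3M cells stably expressing GFP-tagged PTB and incubated 16 h at 37 C. Cells are then fixed, nuclei stained with Hoechst, and PNC-positive cells counted.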
TexasRed fluor: Total Fluorescence Counterscreen for Inhibitors of the Interaction of Thyroid Hormone Receptor and Steroid Receptor Coregulator 2; 280,000 compounds, 0.29% hits; Potency, µM (top dose mostly 106 µM), without a hit: at the highest dose fluorescence change, negative = quenching; AID 1479, 2009; TRb/SRC2 Texas Red total fluorescence interference; active = well fitted curve in either direction with a large enough effect; inconclusive = small, poorly fitted or top-dose-only effect; also: potency is read from the fitted curve at half-maximal effect
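Human TRβ ligand-binding domain (0.6 uM) and Texas Red SRC2 peptide (20 nM) in Tris buffer with 1 uM T3 and 5% DMSO were incubated with pinned compound for 5 hr at ambient temperature. Total fluorescence was computed as S + 2P (555/632 nm).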
Tau fibril ThT: qHTS for Inhibitors of Tau Fibril Formation, Thioflavin T Binding; Microtubule-associated protein tau (Homo sapiens), P10636; 270,000 compounds, 2.1% hits; Potency, µM (series often up to 57.4 µM), for the others: top-dose activity, negative = inhibition, most hits filed as inhibitors; recombinant tau K18 P301L, heparin-induced fibrillization, ThT fluorescence; also: potency is read from the fitted curve at half-maximal effect; nearly all actives have a fitted effect of over 55% in size
Target sequence (P10636 561-689 P618L limits assumed): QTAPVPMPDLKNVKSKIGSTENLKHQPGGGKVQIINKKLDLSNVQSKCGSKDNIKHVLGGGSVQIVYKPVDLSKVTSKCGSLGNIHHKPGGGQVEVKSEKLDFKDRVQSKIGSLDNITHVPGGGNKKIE
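In this qHTS, human K18 P301L tau is incubated with compound and heparin for 6 hr at 37 C, and Thioflavin T fluorescence then reports fibril load.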
TRb SRC2 PPI: qHTS for Inhibitors of the Interaction of Thyroid Hormone Receptor and Steroid Receptor Coregulator 2. TRbeta-SRC2 peptide binding, fluorescence polarization; receptor liganded with 1 µM T3. Potency, µM (titrated, usually from 106 µM), inactives show at the highest dose activity change, negative = inhibition, most hits filed as inhibitors. Thyroid hormone receptor beta (Homo sapiens), P10828. 280,000 compounds, 0.065% hits;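 also: potency is read from the fitted curve at half-maximal effect; plate controls were bound peptide for no effect and peptide without receptor for full effect; nearly all actives have a fitted effect of over 50% in size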
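Read-out is fluorescence polarization (555 nm excitation, 632 nm emission) of a Texas Red SRC2 coactivator peptide; loss of signal reflects blocked binding to human TRb ligand-binding domain in the presence of 1 uM T3.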
Tau FP inhib: qHTS for Inhibitors of Tau Fibril Formation, Fluorescence Polarization; K18 P301L tau heparin fibrillization, Alexa594 FP, 6 h; Potency, µM (top dose mostly 57.7 µM), for inactives: top-dose activity, negative = inhibition, most hits filed as inhibitors; 280,000 compounds, 0.39% hits; AID 1468, 2008; also: potency is read from the fitted curve at half-maximal effect; nearly all actives have a fitted effect of over 55% in size
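Steps: dispense K18 P301L tau (15 uM plus 0.24 uM Alexa 594 tracer, final) in pH 7 sodium acetate; add compound; add heparin (20 uM final); incubate 6 hr, 37 C; add ThT (30 uM final); after 1 hr ambient, read FP.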
Tau fluor cs: Counterscreen qHTS for Inhibitors of Tau Fibril Formation, Fluorescence Polarization. tau K18 P301L Alexa594 fluorescence, heparin fibrillization. Potency, µM (doses to about 57.7 µM), for inactives: at the top dose activity change, negative = decrease. 280,000 compounds, 0.93% hits. AID 1463, 2008; also: potency is read from the fitted curve at half-maximal effect; nearly all actives have a fitted effect of over 55% in size
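Human tau K18 P301L (15 uM unlabeled, 0.24 uM Alexa 594-labeled) in 100 mM sodium acetate pH 7 with 20 uM heparin, 6 hr at 37 C. ThT 30 uM added, 1 hr ambient; Alexa 594 FP and total fluorescence read at 555/632 nm.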
* hit, by the source's call; ? = inconclusive; . = not tested or not shown; [ ] = another dose, or the depositor's remark. Unless noted, calls follow the shape of the dose curve; as a rule, active = well fitted curve in the direction sought with a large enough effect; inconclusive = small, poorly fitted or top-dose-only effect, or another doubt; inactive = no such curve, though single readings can be large; an effect the other way counts as inactive or inconclusive. Unless noted, % is scaled to controls: 0 for no effect and ±100 for the full control effect.

SMILES	PNC inhibitor	TexasRed fluor	Tau fibril ThT	TRb SRC2 PPI	Tau FP inhib	Tau fluor cs
COc1cccc(/C=C2\SC(=S)NC2=O)c1OS(=O)(=O)c1ccc(NC(C)=O)cc1	39	-4%[53 µM]	?	1%[53 µM]	-11%	-17%
OC(CNCCc1ccccc1)c1ccccc1 (stereo not given)	16	-2%	1%	-2%	2%	1%
CCCc1ccc(-c2c(C)sc(N)c2C#N)cc1	-7	-5%	?	-6%	?	16µM*[quencher]
O=C(CSc1ccc(-c2ccccn2)nn1)N1CCCCC1	.	-1%	-8%	-2%	-3%	-6%
COc1ccc(/C(C)=N/NC(=O)c2cc(-c3cccnc3)nc3ccccc23)cc1	66	5%	-5%	5%	8%	3%
COc1cccc(C2C3=C(N=c4s/c(=C\c5ccc(OCC(=O)O)cc5)c(=O)n42)c2ccccc2CC3)c1 (stereo not given)	.	-3%	22µM*	3%	-14%	-13%
O=C(CC1Nc2ccccc2NC1=O)Nc1cc(Cl)cc(Cl)c1 (stereo not given)	26	-4%	?	1%	8%	14µM*[quencher]
CCCCn1nc(NC(=O)c2cccc(Cl)c2)c2cc3ccccc3nc21	.	6%	-6%	-1%	-14%	-27%
COc1cc(Cl)c(C)cc1NC(=O)CSc1cc(Cl)ccc1Cl	-119*	1%	?	1%	7%	-23%
O=C(CCn1nnc2ccccc21)Nc1nnc(COc2ccc(F)cc2)s1	34	-1%	-3%	-8%	-5%	-2%
COC(=O)c1ccccc1NC(=O)CN(c1cc(OC)ccc1OC)S(C)(=O)=O	-20	2%	-16%	-14%	-1%	-22%
Cc1cc(C(=O)NC(C)c2ccc3c(c2)OCO3)cs1 (stereo not given)	40	-3%	-1%	-5%	2%	1%
CN(Cc1nccs1)C(=O)CC1C(=O)NCCN1Cc1ccc(-c2ccccc2)cc1 (stereo not given)	.	0%	?	2%	-10%	-12%
